Measurements reported in PubChem BioAssay (Tox21).
Records with an inconclusive call do not appear. Calls of active or inactive are those of the source. Unless noted, the call rests on the fitted dose curve.

Assays:
[1] = Nuclear factor erythroid 2-related factor 2/antioxidant responsive element (Nrf2/ARE) small molecule agonists: qHTS cell viability counter screen in human keratinocytes (AID 1919968; active means well fitted curve in the direction sought with a large enough effect in the repeat runs; an effect the other way counts as inactive or inconclusive; further: nearly all actives have a fitted effect of over 55% in size; further: potency means the concentration at half of the fitted maximal effect)
Outline: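 KeratinoSens HaCaT cells, 1,500/well, preincubated 5 h, then exposed to compounds in DMSO for 23 h at 37 C/5% CO2. Viability read as CellTiter-Fluor fluorescence after 1 h, in the same wells as the ARE-luciferase read.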

[2] = Nuclear factor erythroid 2-related factor 2/antioxidant responsive element (Nrf2/ARE) small molecule agonists: luciferase reporter gene qHTS assay in human keratinocytes (AID 1919969); further: nearly all actives have a fitted effect of over 35% in size; further: potency means the concentration at half of the fitted maximal effect
[3] = molecular target: Gonadotropin-releasing hormone receptor (Homo sapiens) (UniProt P30968); experiment: Human gonadotropin-releasing hormone receptor (GnRHR) small molecule agonists, calcium flux assay in GnRHR-HEK293 cells (AID 1920063); further: nearly all actives have a fitted effect of over 35% in size
Outline: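 HEK293 cells stably expressing human GnRHR were dye-loaded for 1 h at 37 C. Compound was added in agonist mode and fluorescence (Ex/Em 480/540) recorded kinetically for 3 min. Fifteen concentrations, triplicates.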

[4] = molecular target: KiSS-1 receptor (Homo sapiens) (UniProt Q969F8); experiment: Human kisspeptin (KISS1R) small molecule agonists, calcium flux assay in KISS1R-HEK293 cells (AID 1920064; active means well fitted curve in the direction sought with a large enough effect in the repeat runs; an effect the other way counts as inactive or inconclusive)
Outline: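 HEK293 cells stably expressing human KISS1R were loaded with calcium dye for 1 h at 37 C, then given compound; fluorescence (Ex/Em 480/540) was read kinetically for 3 min. Fifteen concentrations, triplicate.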

[5] = G protein-coupled receptor (GPCR) small molecule agonists, calcium flux assay: HEK293 wild type cell line counter screen (AID 1920065)
Outline: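 Wild-type HEK293 cells plated 18 h, loaded with calcium dye 1 h at 37 C, then compounds added in agonist mode (ATP as positive control). Kinetic fluorescence Ex/Em 480/540 recorded 3 min at 1 sec intervals; 15 concentrations, triplicate.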

[6] = p53 small molecule agonists, cell-based qHTS assay with human liver microsomes (AID 1963577)
Outline: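 p53RE-bla reporter cells were pre-incubated 5 h at 37 C, then treated with compounds plus human liver microsomes (0.5 mg/mL final) and NADPH (0.5 mg/mL final) for 16 h at 37 C. Beta-lactamase activity was read by LiveBLAzer fluorescence after 2 h at room temperature.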

[7] = p53 small molecule agonists, cell-based qHTS assay with rat liver microsomes (AID 1963578)
Outline: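 p53RE-bla cells were exposed to compounds together with rat liver microsomes (0.5 mg/mL final) and NADPH (0.5 mg/mL final) for 16 h at 37 C, then read by LiveBLAzer beta-lactamase fluorescence after 2 h at room temperature.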

[8] = p53 small molecule agonists, cell-based qHTS assay with human liver microsomes: qHTS cell viability counter screen (AID 1963579); further: nearly all actives have a fitted effect of over 45% in size; further: potency means the concentration at half of the fitted maximal effect
Outline: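 p53RE-bla cells (4,000/well) were pre-incubated 5 h at 37 C, then given compounds in DMSO plus human liver microsomes (0.5 mg/mL final) and NADPH (0.5 mg/mL final) for 16 h at 37 C. Viability was read by CellTiter-Glo luminescence.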

[9] = p53 small molecule agonists, cell-based qHTS assay: qHTS cell viability counter screen (AID 1963581); further: nearly all actives have a fitted effect of over 45% in size
Outline: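 p53RE-bla HCT-116 cells, compounds added 5 h after plating and incubated 16 h at 37 C. Cytotoxicity measured in the same wells as intracellular ATP by CellTiter-Glo luminescence after 30 min at room temperature.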

[10] = p53 small molecule agonists, cell-based qHTS assay (AID 1963582; active means well fitted activation curve with a large enough effect in the signal ratio in the repeat runs, not every such curve was filed as active; the % refers to the signal ratio)
Outline: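 p53RE-bla reporter cells, compounds added in DMSO after 5 h plating, incubated 16 h at 37 C. Beta-lactamase read via 2 h room-temperature LiveBLAzer B/G FRET substrate, fluorescence intensity.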

[11] = molecular target: 5-hydroxytryptamine receptor 2A (Homo sapiens) (UniProt P28223); experiment: 5-hydroxytryptamine receptor 2A (HTR2A) small molecule agonists, cell-based qHTS assay (AID 1963587); further: nearly all actives have a fitted effect of over 30% in size; further: potency means the concentration at half of the fitted maximal effect
Outline: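 CHO cells stably expressing human HTR2A, plated 18 h, loaded with calcium dye 1 h at 37 C. Agonist mode: compounds added and intracellular calcium fluorescence recorded kinetically for 2 min at 1 sec intervals.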

[12] = cAMP Responsive Elements (CRE) small molecule agonists, cell-based qHTS assay (AID 1963590)
Outline: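 CRE-bla HEK 293T cells, 2,000/well in DMEM with 10% dialyzed FBS and 25 mM HEPES, pre-incubated 18 h at 37 C, then exposed to compound 3 h at 37 C. Beta-lactamase reporter read with LiveBLAzer B/G FRET substrate after 2 h at room temperature.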

[13] = cAMP Responsive Elements (CRE) small molecule antagonists, cell-based qHTS assay (AID 1963591; active means well fitted inhibition curve with a large enough effect in the signal ratio in the repeat runs, not every such curve was filed as active; the % refers to the signal ratio)
Outline: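 CRE-bla HEK293T cells plated 18 h, then given compound plus NKH477 at 0.25 uM final for 3 h at 37C. Beta-lactamase reporter read with LiveBLAzer B/G FRET substrate after 2 h at room temperature.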

[14] = molecular target: Beta-2 adrenergic receptor (Homo sapiens) (UniProt P07550); experiment: Adrenergic beta2 receptor (ADRB2) small molecule antagonists, cell-based qHTS assay (AID 1963592); further: series mostly up to about 92 µM; nearly all actives have a fitted effect of over 50% in size
Outline: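 Cells (CHO, stable ADRB2 overexpression) incubated 18-20hr at 37C; compounds added from DMSO; agonist mix (1nM isoproterenol, 100uM IBMX, 25uM Ro-20-1724) added; 0.5hr RT; d2-cAMP and anti-cAMP-cryptate added; 1hr RT; 665/615 nm read.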

[15] = molecular target: D(2) dopamine receptor (Homo sapiens) (UniProt P14416); experiment: Dopamine D2 receptor (DRD2) small molecule agonists, cell-based qHTS assay (AID 1963594); further: nearly all actives have a fitted effect of over 35% in size; further: potency means the concentration at half of the fitted maximal effect
Outline: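 HEK293 cells stably expressing human DRD2, pre-treated with PDE inhibitor Ro20-1724 (0.1 mM final) and compound 10 min at room temperature, then stimulated with NKH477 (200nM […]) for 30 min. cAMP read by HTRF (665/620 nm).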

[16] = molecular target: D(2) dopamine receptor (Homo sapiens) (UniProt P14416); experiment: Dopamine D2 receptor (DRD2) small molecule antagonists, cell-based qHTS assay (AID 1963595; active means well fitted inhibition curve with a large enough effect in the signal ratio in the repeat runs, with a control signal flat; the % refers to the signal ratio)
Outline: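 Antagonism was scored as restored cAMP in HEK293-DRD2 cells. These cells were stimulated with 200 nM NKH477 and 12 nM quinpirole for 30 min at room temperature, in the presence of 0.1 mM Ro20-1724.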

[17] = p53 small molecule agonists, cell-based qHTS assay with rat liver microsomes: qHTS cell viability counter screen (AID 1963580); further: nearly all actives have a fitted effect of over 45% in size; further: potency means the concentration at half of the fitted maximal effect
Outline: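 p53RE-bla HCT-116 cells were exposed 16 h at 37 C to compounds with rat liver microsomes (0.5 mg/mL) and NADPH (0.5 mg/mL). Viability was measured in the same wells as ATP content by CellTiter-Glo luminescence.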

[18] = molecular target: 5-hydroxytryptamine receptor 2A (Homo sapiens) (UniProt P28223); experiment: 5-hydroxytryptamine receptor 2A (HTR2A) small molecule antagonists, cell-based qHTS assay (AID 1963586); further: nearly all actives have a fitted effect of over 45% in size
Outline: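 Antagonist-mode intracellular calcium assay: DOI (4 nM) added after 5 min compound pre-incubation at room temperature to dye-loaded HTR2A-CHO cells. Fluorescence followed for 3 min, sampled every second.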

[19] = molecular target: Muscarinic acetylcholine receptor M1 (Homo sapiens) (UniProt P11229); experiment: Cholinergic receptor muscarinic 1 (CHRM1) small molecule antagonists, cell-based qHTS assay (AID 1963588); further: nearly all actives have a fitted effect of over 40% in size
Outline: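 CHRM1-CHO calcium-flux assay, antagonist mode. Cells were seeded 18 h, dye-loaded 1 h at 37 C and given compound for 5 min at RT, then acetylcholine was added at 50nM. FDSS fluorescence was read 3 min; 15 concentrations, three runs.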

[20] = molecular target: Muscarinic acetylcholine receptor M1 (Homo sapiens) (UniProt P11229); experiment: Cholinergic receptor muscarinic 1 (CHRM1) small molecule agonists, cell-based qHTS assay (AID 1963589); further: nearly all actives have a fitted effect of over 35% in size
Outline: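 CHO cells stably expressing human CHRM1 were loaded with calcium dye for 1 h at 37 C, then compound was added in agonist mode. Intracellular calcium fluorescence was followed kinetically at 1 s intervals. Fifteen concentrations were tested in three independent runs.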

Measured: Potency

5-hydroxytryptamine receptor 2A (Homo sapiens), sequence (P28223 whole entry, looked up): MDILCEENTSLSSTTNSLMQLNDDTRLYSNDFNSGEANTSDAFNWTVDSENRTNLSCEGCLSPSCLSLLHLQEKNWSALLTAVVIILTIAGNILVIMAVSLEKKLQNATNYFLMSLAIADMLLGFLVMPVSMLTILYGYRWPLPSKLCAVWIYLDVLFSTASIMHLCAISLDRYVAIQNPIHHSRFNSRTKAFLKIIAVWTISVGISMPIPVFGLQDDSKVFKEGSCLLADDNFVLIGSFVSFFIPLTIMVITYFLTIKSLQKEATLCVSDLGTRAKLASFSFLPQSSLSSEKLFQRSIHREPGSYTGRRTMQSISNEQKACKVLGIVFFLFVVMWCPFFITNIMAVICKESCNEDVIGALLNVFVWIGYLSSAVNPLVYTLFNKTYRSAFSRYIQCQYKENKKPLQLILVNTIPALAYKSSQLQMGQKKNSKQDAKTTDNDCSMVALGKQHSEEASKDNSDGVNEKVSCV
D(2) dopamine receptor (Homo sapiens), sequence (P14416 whole entry, looked up): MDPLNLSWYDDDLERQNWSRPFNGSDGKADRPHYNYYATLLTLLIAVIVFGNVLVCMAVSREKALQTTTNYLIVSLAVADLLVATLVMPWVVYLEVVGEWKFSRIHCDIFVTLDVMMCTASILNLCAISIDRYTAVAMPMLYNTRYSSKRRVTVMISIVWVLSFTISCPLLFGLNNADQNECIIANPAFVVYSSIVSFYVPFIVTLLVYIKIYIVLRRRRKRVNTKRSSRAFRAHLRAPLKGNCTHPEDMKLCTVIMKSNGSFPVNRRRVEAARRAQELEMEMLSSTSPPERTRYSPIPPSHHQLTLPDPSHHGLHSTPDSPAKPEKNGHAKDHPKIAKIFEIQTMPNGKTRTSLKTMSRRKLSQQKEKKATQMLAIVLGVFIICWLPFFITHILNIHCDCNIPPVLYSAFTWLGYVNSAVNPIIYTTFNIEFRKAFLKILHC
Gonadotropin-releasing hormone receptor (Homo sapiens), sequence (P30968 whole entry, looked up): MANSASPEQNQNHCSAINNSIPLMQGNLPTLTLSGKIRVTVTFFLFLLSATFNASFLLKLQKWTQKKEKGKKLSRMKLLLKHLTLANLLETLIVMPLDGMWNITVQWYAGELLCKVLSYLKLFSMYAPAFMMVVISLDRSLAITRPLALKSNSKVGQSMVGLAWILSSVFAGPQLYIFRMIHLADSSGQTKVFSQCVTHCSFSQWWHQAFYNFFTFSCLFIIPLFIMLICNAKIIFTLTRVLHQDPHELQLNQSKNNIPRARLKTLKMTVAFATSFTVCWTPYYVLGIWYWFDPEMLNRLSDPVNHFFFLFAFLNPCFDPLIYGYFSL
KiSS-1 receptor (Homo sapiens), sequence (Q969F8 whole entry, looked up): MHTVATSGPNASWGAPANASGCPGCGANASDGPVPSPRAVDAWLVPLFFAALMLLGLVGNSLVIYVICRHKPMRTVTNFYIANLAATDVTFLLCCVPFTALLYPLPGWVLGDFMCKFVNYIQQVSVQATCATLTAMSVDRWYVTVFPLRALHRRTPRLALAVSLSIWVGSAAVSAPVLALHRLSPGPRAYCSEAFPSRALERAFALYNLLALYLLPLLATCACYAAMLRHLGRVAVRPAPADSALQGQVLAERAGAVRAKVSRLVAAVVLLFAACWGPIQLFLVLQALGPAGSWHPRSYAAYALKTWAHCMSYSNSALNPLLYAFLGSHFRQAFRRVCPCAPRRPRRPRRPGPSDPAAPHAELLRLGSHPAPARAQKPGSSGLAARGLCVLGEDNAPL
Muscarinic acetylcholine receptor M1 (Homo sapiens), sequence (P11229 whole entry, looked up): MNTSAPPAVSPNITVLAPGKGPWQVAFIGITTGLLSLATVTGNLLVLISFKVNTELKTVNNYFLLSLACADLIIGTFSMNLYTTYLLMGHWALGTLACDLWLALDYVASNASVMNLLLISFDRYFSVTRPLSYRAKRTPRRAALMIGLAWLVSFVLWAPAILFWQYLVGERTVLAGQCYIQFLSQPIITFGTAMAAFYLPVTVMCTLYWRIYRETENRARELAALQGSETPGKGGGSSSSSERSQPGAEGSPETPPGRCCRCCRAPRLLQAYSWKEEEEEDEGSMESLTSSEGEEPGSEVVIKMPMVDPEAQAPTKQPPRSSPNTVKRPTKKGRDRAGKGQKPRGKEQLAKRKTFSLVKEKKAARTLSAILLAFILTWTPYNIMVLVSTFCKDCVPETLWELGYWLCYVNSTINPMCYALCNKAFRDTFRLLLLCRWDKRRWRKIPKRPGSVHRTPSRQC
Beta-2 adrenergic receptor (Homo sapiens), sequence (P07550 whole entry, looked up): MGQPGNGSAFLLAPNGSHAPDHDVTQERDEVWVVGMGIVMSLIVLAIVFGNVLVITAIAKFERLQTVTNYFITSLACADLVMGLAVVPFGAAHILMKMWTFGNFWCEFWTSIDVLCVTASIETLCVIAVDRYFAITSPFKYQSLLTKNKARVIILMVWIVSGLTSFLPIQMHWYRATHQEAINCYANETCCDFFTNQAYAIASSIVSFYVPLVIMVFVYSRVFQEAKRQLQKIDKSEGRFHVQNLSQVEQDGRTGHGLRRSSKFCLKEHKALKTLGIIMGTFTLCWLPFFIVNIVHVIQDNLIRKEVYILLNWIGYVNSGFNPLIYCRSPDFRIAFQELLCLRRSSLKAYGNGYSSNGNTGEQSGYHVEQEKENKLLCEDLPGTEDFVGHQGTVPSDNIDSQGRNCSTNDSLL

CCN(CC)CCOC(=O)C(O)(c1ccccc1)c1ccccc1
inactive: [1] | [2] | [3] | [4] | [5] | [6] | [7] | [8] | [9] | [10] | [12] | [13] | [14] | [15] | [16]
active: [11] 1.34 µM

CCOC(=O)NC(C)(C)Cc1ccc(Cl)cc1
inactive: [1] | [2] | [3] | [4] | [5] | [6] | [7] | [17] | [9] | [10] | [18] | [11] | [19] | [20] | [12] | [14] | [15] | [16]

Oc1cccc(Cl)c1Cl
inactive: [1] | [2] | [3] | [4] | [5] | [6] | [7] | [17] | [9] | [10] | [18] | [11] | [19] | [20] | [12] | [14] | [15]

Cc1nnc2n1-c1sc(CCC(=O)N3CCOCC3)cc1C(c1ccccc1Cl)=NC2
inactive: [1] | [2] | [3] | [4] | [5] | [6] | [7] | [8] | [9] | [10] | [11] | [19] | [20] | [15]

Oc1cc(Cl)c(Cl)c(Cl)c1Cl
inactive: [3] | [4] | [5] | [6] | [7] | [18] | [20] | [15] | [16]
active: [1] 53.2 µM | [2] 53.2 µM | [8] 17.8 µM | [17] 17.8 µM

C[N+]1(C)[C@@H]2CC[C@H]1CC(OC(=O)C(CO)c1ccccc1)C2 (stereo partly drawn)
inactive: [1] | [2] | [3] | [4] | [5] | [6] | [7] | [8] | [9] | [18] | [11] | [12] | [13] | [15] | [16]

COc1ccc(OC)c(C=O)c1
inactive: [1] | [2] | [3] | [4] | [5] | [6] | [7] | [8] | [17] | [18] | [11] | [19] | [12] | [14] | [15] | [16]

CCCCS(=O)(=O)Cl
inactive: [1] | [2] | [3] | [4] | [5] | [6] | [7] | [8] | [9] | [18] | [11] | [19] | [12] | [13] | [14] | [15] | [16]

CCCCc1c(C)nc(NCC)nc1OS(=O)(=O)N(C)C
inactive: [1] | [2] | [3] | [4] | [5] | [6] | [7] | [8] | [9] | [18] | [11] | [20] | [14] | [16]

CC(C)(COCC1CO1)COCC1CO1 (stereo not drawn)
inactive: [1] | [3] | [4] | [5] | [6] | [7] | [8] | [9] | [10] | [18] | [11] | [20] | [12] | [13] | [14] | [15] | [16]
active: [2] 68.6 µM

O=C(N[C@H]1N=C(c2ccccc2F)c2cccc3c2N(CC3)C1=O)c1cc2ccccc2[nH]1
inactive: [1] | [2] | [3] | [4] | [5] | [6] | [7] | [8] | [17] | [18] | [11] | [19] | [20] | [12] | [13] | [14] | [16]
active: [15] 8.74 µM

CCC(C)(NC(=O)c1cc(Cl)c(C)c(Cl)c1)C(=O)CCl (stereo not drawn)
inactive: [3] | [4] | [5] | [6] | [7] | [8] | [17] | [19] | [20] | [14] | [15]
active: [1] 24.5 µM | [2] 1.54 µM | [11] 49.3 µM

c1ccc2c(c1)CCNC2
inactive: [1] | [2] | [3] | [4] | [5] | [6] | [7] | [8] | [9] | [10] | [11] | [19] | [20] | [12] | [13] | [14] | [15] | [16]

SCc1ccco1
inactive: [1] | [3] | [4] | [5] | [6] | [7] | [8] | [17] | [18] | [11] | [19] | [20] | [12] | [13] | [15] | [16]
active: [2] 68.6 µM

O=C(Cl)c1ccccc1F
inactive: [1] | [2] | [3] | [4] | [5] | [6] | [7] | [17] | [9] | [10] | [18] | [11] | [19] | [20] | [13] | [14] | [15] | [16]

CC1(C)CN=C(NN=C(/C=C/c2ccc(C(F)(F)F)cc2)/C=C/c2ccc(C(F)(F)F)cc2)NC1
inactive: [2] | [3] | [4] | [5] | [6] | [7] | [8] | [18] | [11] | [19] | [20] | [14] | [15] | [16]
active: [1] 12.2 µM
